{"source": "ChEMBL document CHEMBL3988442", "about": "“University of Dundee, Small-Polar-MMV Screening Library” (2021)", "note": "In all, about 48,000 compounds went through this assay and about 13,000 (27%) showed an effect of 50% or more. The list shows a part of the results."}
{"test_system": "Wolbachia pipientis", "assay": "Anti-Wolbachia Cell-Based Screen", "format": "functional", "design": "scale not given: in the data most compounds retested in dose-response had high values", "conditions": "5 µM", "units": {"Percent Effect": "%"}}
{"smiles": "CN(C)c1ccc(C(=O)N2CCCc3cc(OC(F)(F)F)ccc32)cn1", "Percent Effect": 0.3128}
{"smiles": "CN1CCCCC1Cc1nc2c(cc1C(N)=O)CCC2", "note": "(configuration not stated)", "Percent Effect": -3.187}
{"smiles": "COc1cc(C(C)=O)ccc1OCC(=O)N(Cc1ccsc1)C1CC1", "Percent Effect": -7.993}
{"smiles": "CN(C)CCNc1ccc(-c2nc(-c3ccccc3F)no2)cn1", "Percent Effect": -20.15}
{"smiles": "COc1ccccc1C(=O)N1CC(=O)N(Cc2ccco2)CC(O)C1", "note": "(configuration not stated)", "Percent Effect": 85.9}
{"smiles": "Cc1cc(C)nc(N2CCCC(Cn3cc(CN(C)C)nn3)C2)n1", "note": "(configuration not stated)", "Percent Effect": 5.215}
{"smiles": "Clc1ccccc1-c1nnc(CSCCN2CCOCC2)o1", "Percent Effect": -8.486}
{"smiles": "CC(C)c1ccc(OCCC(=O)N2CCC(CC(N)=O)CC2)cc1", "Percent Effect": -11.97}
{"smiles": "Cc1nnc(CN2CCN(CC(O)c3cccc(F)c3)CC2)n1C", "note": "(configuration not stated)", "Percent Effect": 8.346}
{"smiles": "CCC1CN(C(=O)COc2ccc(C(=O)NC3CC3)cc2)CCO1", "note": "(configuration not stated)", "Percent Effect": -23.61}
{"smiles": "Cn1cnnc1CNC(=O)C1CCCN(Cc2cccc(F)c2)C1", "note": "(configuration not stated)", "Percent Effect": -3.668}
{"smiles": "Cc1nc(N2CCOCC2)nc2c1CCN(c1nccs1)CC2", "Percent Effect": 1.797}
{"smiles": "CCOCCCn1c(NC(=O)c2ccc(C)nc2)nc2ccccc21", "Percent Effect": 6.919}
{"smiles": "COc1ccc(-c2ccncc2)cc1CNC1CCCC1", "Percent Effect": -7.134}
{"smiles": "Cc1cc(C)n(CC2CCCN2C(=O)Cc2csc(C)n2)n1", "note": "(configuration not stated)", "Percent Effect": -5.348}
{"smiles": "Cc1noc(C)c1C(=O)NCC(c1ccsc1)N(C)C", "note": "(configuration not stated)", "Percent Effect": 115.3}
{"smiles": "Cc1nc(CN2C[C@H]3C[C@H](C(=O)NCC4CC4)N(C)[C@H]3C2)cs1.O=C(O)C(F)(F)F.O=C(O)C(F)(F)F.O=C(O)C(F)(F)F", "Percent Effect": 116.2}
{"smiles": "COc1ccnc(N2CCN(C(=O)c3cnn(C)c3C3CC3)CC2)n1", "Percent Effect": 4.417}
{"smiles": "Cn1cc(N2CCC(NC(=O)c3c(F)cccc3F)C2=O)cn1", "note": "(configuration not stated)", "Percent Effect": -6.231}
{"smiles": "O=C(NCC1CC2(CO1)CN(c1nncs1)C2)C1CCC1", "note": "(configuration not stated)", "Percent Effect": 113.3}
{"smiles": "CCn1ncc2c1C(COC)CN(S(=O)(=O)N(C)C)C2.O=C(O)C(F)(F)F", "note": "(configuration not stated)", "Percent Effect": -1.525}
{"smiles": "CC[C@@H](NC(C)=O)C(=O)NCc1cccnc1Oc1ccccc1OC", "Percent Effect": 5.567}
{"smiles": "CC(c1nc(C2CC2)no1)N1CCN(CCS(C)(=O)=O)CC1", "note": "(configuration not stated)", "Percent Effect": 9.574}
{"smiles": "O=C(Cn1nc2c(cc1=O)CCCC2)N[C@@H](Cc1ccccc1)C(=O)O", "Percent Effect": 3.393}
{"smiles": "CC(Cc1cccnc1)Nc1ncnc2cccc(F)c12", "note": "(configuration not stated)", "Percent Effect": -13.17}
{"smiles": "CN(C)CCN(Cc1ccccn1)C(=O)Nc1cccc(F)c1", "Percent Effect": 19.37}
{"smiles": "CCC(=O)N1CCC2(C=C(C(=O)N(C)C)c3ccccc32)CC1", "Percent Effect": 99.74}
{"smiles": "Cc1cc(-c2nccs2)nc(C2CCN(Cc3ccncc3)CC2)n1.Cl", "Percent Effect": 130.1}
{"smiles": "O=C(Cn1cccnc1=O)NC(Cc1ccsc1)c1nccs1", "note": "(configuration not stated)", "Percent Effect": 149.8}
{"smiles": "CC(COc1ccccc1)NCc1nc(-c2cccnc2)no1", "note": "(configuration not stated)", "Percent Effect": -6.485}
{"smiles": "CN(C)C(=O)CN1C[C@@H]2CC[C@H](C1)N(Cc1ccccc1C#N)C2", "Percent Effect": -40.35}
{"smiles": "Cc1ccccc1C(O)CNS(=O)(=O)Cc1cccc(C#N)c1", "note": "(configuration not stated)", "Percent Effect": 1.082}
{"smiles": "CC(C)OCCN1CCC(Nc2nccnc2C#N)CC1", "Percent Effect": 120.8}
{"smiles": "O=C1CCC2(CCCN(C(=O)c3ccco3)CC2)N1", "note": "(configuration not stated)", "Percent Effect": -12.15}
{"smiles": "COc1ccc(-c2cc3nn(CC(=O)NC(C)C)c(=O)n3c(C)n2)cc1", "Percent Effect": 109.7}
{"smiles": "Cn1cnc(S(=O)(=O)N2CCCn3cnc(CN4CCCC4)c3C2)c1", "Percent Effect": 1.863}
{"smiles": "Cc1cnn(C2CCCN(C(=O)C3=NN(C)C(=O)CC3)C2)c1", "note": "(configuration not stated)", "Percent Effect": 5.956}
{"smiles": "Cc1ccccc1C1CCCN1Cc1ccc(S(=O)(=O)N(C)C)o1", "note": "(configuration not stated)", "Percent Effect": 160.2}
{"smiles": "O=C(c1ccnnc1)N1CCC2(CCN(c3ccsc3)C2=O)C1", "note": "(configuration not stated)", "Percent Effect": 3.217}
{"smiles": "CC(C)CN1CC(c2nc(-c3ccc(F)cc3)c[nH]2)CC1=O", "note": "(configuration not stated)", "Percent Effect": -3.521}
{"smiles": "COCc1nc(CNC2CCSCC2)no1", "Percent Effect": -3.755}
{"smiles": "CC1(C)CCN1C(=O)c1cc(F)cc2[nH]cnc12", "Percent Effect": 96.75}
{"smiles": "CN(Cc1ccco1)[C@@H]1CN(C(=O)c2ccnnc2)[C@@H]2CCCO[C@H]12.O=C(O)C(F)(F)F", "Percent Effect": 0.1298}
{"smiles": "CC(=O)c1ccc(N2CCN(C(=O)NCc3cc[nH]n3)CC2)cc1", "Percent Effect": 106.6}
{"smiles": "CC(=O)NCc1noc2c1CN(CCN1CCCC1)CC2.O=C(O)C(F)(F)F.O=C(O)C(F)(F)F", "Percent Effect": -16.49}
{"smiles": "N#Cc1cc(F)c(NCCc2ccc(S(N)(=O)=O)cc2)c(F)c1", "Percent Effect": 2.812}
{"smiles": "CC(C)C(C)N(C)Cc1nnc(-c2ccco2)o1", "note": "(configuration not stated)", "Percent Effect": -1.497}
{"smiles": "CC(C)(C)n1nnnc1CN(CCc1ccccc1)Cc1ccccc1", "Percent Effect": 189.2}
{"smiles": "O=C(CCc1ccccn1)NC1CCN(c2cccc(Cl)c2)C1", "note": "(configuration not stated)", "Percent Effect": 3.633}
{"smiles": "O=C(C[C@@H]1COC[C@H]2CN(Cc3ccc(F)cc3)C[C@@H]12)N1CCCCO1.O=C(O)C(F)(F)F", "Percent Effect": 6.294}
{"smiles": "CC(O)CN1CCN(C(=O)c2ccc(N(C)C)nc2)CC1", "note": "(configuration not stated)", "Percent Effect": 3.143}
{"smiles": "CCC1(CO)CCCN(c2ncccc2C#N)C1", "note": "(configuration not stated)", "Percent Effect": 13.06}
{"smiles": "c1ccc(N2CCN(Cc3cnc(C4CCCCO4)nc3)CC2)cc1", "note": "(configuration not stated)", "Percent Effect": 50.77}
{"smiles": "CN(C)C(=O)CN1C[C@H]2CCN(C(=O)C3CCCO3)CC[C@H]2S1(=O)=O", "note": "(some centres not stated)", "Percent Effect": -8.272}
{"smiles": "O=C(N[C@@H]1CCN(C(=O)c2ccc(F)cc2Cl)C[C@H]1O)c1ccccn1", "Percent Effect": -3.407}
{"smiles": "O=C(NCC(O)c1ccc(F)cc1F)c1ccccc1", "note": "(configuration not stated)", "Percent Effect": 4.07}
{"smiles": "CSC(C)CCN1CCCn2nc(CNC(=O)C3CCC3)cc2C1", "note": "(configuration not stated)", "Percent Effect": -26.67}
{"smiles": "CC(=O)N1CCCC(c2ccc(CO)c(-c3c(C)noc3C)n2)C1", "note": "(configuration not stated)", "Percent Effect": 98.56}
{"smiles": "O=S(=O)(CCCN1CCCC(Cn2cncn2)C1)c1ccccc1", "note": "(configuration not stated)", "Percent Effect": 92.49}
{"smiles": "CN1CCC(N(Cc2ccco2)S(=O)(=O)c2ccc(Cl)cc2)CC1", "Percent Effect": 18.55}
{"smiles": "CN1CC(=O)N(C2CCNC2)Cc2c(NC3CCCC3)ncnc21", "note": "(configuration not stated)", "Percent Effect": 104.3}
{"smiles": "CO[C@H]1CCN(c2ccc(C)nn2)[C@H]1Cc1cnn(C)c1", "Percent Effect": -0.6949}
{"smiles": "Cl.O=C(Nc1cccc(F)c1)C1=NOC2(CCNCC2)C1", "Percent Effect": 1.069}
{"smiles": "Cc1ncc(-c2ccnc(NC3CC3)n2)c(-c2cccnc2)n1", "Percent Effect": 88.62}
{"smiles": "CCc1nc(CC(=O)NC(C#N)CC)cs1", "note": "(configuration not stated)", "Percent Effect": -7.062}
{"smiles": "CC1N(c2cnn(C)c2)C(=O)COC12CCN(Cc1ccoc1)CC2", "note": "(configuration not stated)", "Percent Effect": 110.5}
{"smiles": "CC(C)CS(=O)(=O)Nc1ccc([C@H]2OCC(=O)N[C@@H]2CO)cc1", "Percent Effect": -5.323}
{"smiles": "CC(C)n1ccc(-c2cc(C(=O)N3CCN(C)CC3)c3ccccn23)n1.O=C(O)C(F)(F)F", "Percent Effect": -12.81}
{"smiles": "CC(C(=O)NCc1cccc(N2CCCC2=O)c1)S(C)(=O)=O", "note": "(configuration not stated)", "Percent Effect": -9.157}
{"smiles": "CC(C)OCCCNC(=O)Nc1cccc2ncccc12", "Percent Effect": -8.776}
{"smiles": "CC1c2cc(F)ccc2CCN1CCS(=O)(=O)C(C)C", "note": "(configuration not stated)", "Percent Effect": 14}
{"smiles": "Cn1cnc2c1CCN(c1ccnc(-c3ccccc3)n1)C2", "Percent Effect": -10.53}
{"smiles": "CCOCC1CN(C(=O)Cc2cccs2)Cc2ccnn2C1", "note": "(configuration not stated)", "Percent Effect": -16.86}
{"smiles": "CC1=N[C@@]2(CC[C@@H]3CN(Cc4ccccc4C)C[C@@H]32)C(=O)N1CC1CC1.O=C(O)C(F)(F)F", "Percent Effect": 101.1}
{"smiles": "O=C(c1ccco1)N1CCCC(c2cc(C(F)(F)F)n3ncnc3n2)C1", "note": "(configuration not stated)", "Percent Effect": 95.67}
{"smiles": "O=C(Nc1ccccn1)N(CCO)Cc1ccsc1", "Percent Effect": -7.906}
{"smiles": "Cc1ccc([C@@H]2CN(C(=O)CCc3ccco3)C[C@H]2N(C)C)cc1", "Percent Effect": -4.926}
{"smiles": "Cc1cccc(C(=O)N2CCN(c3ccccc3F)CC2)n1", "Percent Effect": -20.73}
{"smiles": "O=C1CO[C@H]2CN(S(=O)(=O)c3ccccc3)C[C@H]2N1Cc1ccccn1", "Percent Effect": 1.166}
{"smiles": "COc1cccc(CN2CCCCCC2c2cccs2)c1OC", "note": "(configuration not stated)", "Percent Effect": 128.6}
{"smiles": "CCCc1ccc(S(=O)(=O)NC2(CC(N)=O)CCC2)cc1", "Percent Effect": -11.45}
{"smiles": "CCN1CCN2CCCN(S(=O)(=O)c3ccc(C)cc3C)C2C1=O", "note": "(configuration not stated)", "Percent Effect": 0.9872}
{"smiles": "CN(C)C(=O)c1n[nH]c2c1CCN(Cc1nccs1)C2", "Percent Effect": 9.734}
{"smiles": "Cc1ccc(CN2C[C@@H]3COC[C@H](NS(C)(=O)=O)[C@@H]3C2)o1.O=C(O)C(F)(F)F", "Percent Effect": 6.614}
{"smiles": "COc1ccccc1[C@@H]1CN(Cc2ccc3nsnc3c2)C[C@H]1C(=O)O", "Percent Effect": -7.505}
{"smiles": "COC(=O)C(C)N1CCCc2cc(OC)ccc2C1", "note": "(configuration not stated)", "Percent Effect": -9.406}
{"smiles": "CCN(Cc1cccc(Cl)c1)Cc1nc2c(cnn2C)c(=O)[nH]1", "Percent Effect": 6.587}
{"smiles": "O=C(O)C(F)(F)F.O=C(c1ccco1)N1CCCC2(CN(Cc3cccs3)CCO2)C1", "note": "(configuration not stated)", "Percent Effect": 7.002}
{"smiles": "COCC(=O)N1CCN(Cc2coc(-c3cccc(F)c3)n2)CC1", "Percent Effect": -10.41}
{"smiles": "Cc1csc2cc(C(=O)NC3CCCC3)cnc12", "Percent Effect": 127}
{"smiles": "CCN1CCN(CC(=O)N2CCOC(Cc3ccc(OC)cc3)C2)CC1", "note": "(configuration not stated)", "Percent Effect": -7.63}
{"smiles": "c1cc(CNCc2ccnc(N3CCOCC3)c2)c2c(c1)OCCCO2", "Percent Effect": 13.14}
{"smiles": "CCOCCCC(=O)Nc1c(-c2ccc(F)cc2)ncn1C", "Percent Effect": -11.11}
{"smiles": "CC(C)CN1CCC2(CCN(Cc3nccs3)CC2)C1=O.O=C(O)C(F)(F)F", "Percent Effect": 1.148}
{"smiles": "COc1cc(CN2CCCC(Nc3cccc(F)c3)C2)cc(Cl)c1O", "note": "(configuration not stated)", "Percent Effect": 5.248}
{"smiles": "COc1ccc2[nH]cc(C(=O)N3CC[C@H](CO)[C@@H](O)C3)c(=O)c2c1", "Percent Effect": 6.79}
{"smiles": "NC(=O)CCn1cc(CNCCCc2ccccc2O)c2ccccc21", "Percent Effect": 15.24}
